GLP1R ag = agonists of human GLP-1 receptor; HEK293 GLP-1R CRE-luciferase, luminescence, 4-6 h; cells express a hypersensitive GLP-1R form; Potency, µM (top dose mostly 45.6 µM), actives largely listed as activators; 380,000 tested, 0.007% active; AID 624172
Target sequence (P43220 whole entry, looked up): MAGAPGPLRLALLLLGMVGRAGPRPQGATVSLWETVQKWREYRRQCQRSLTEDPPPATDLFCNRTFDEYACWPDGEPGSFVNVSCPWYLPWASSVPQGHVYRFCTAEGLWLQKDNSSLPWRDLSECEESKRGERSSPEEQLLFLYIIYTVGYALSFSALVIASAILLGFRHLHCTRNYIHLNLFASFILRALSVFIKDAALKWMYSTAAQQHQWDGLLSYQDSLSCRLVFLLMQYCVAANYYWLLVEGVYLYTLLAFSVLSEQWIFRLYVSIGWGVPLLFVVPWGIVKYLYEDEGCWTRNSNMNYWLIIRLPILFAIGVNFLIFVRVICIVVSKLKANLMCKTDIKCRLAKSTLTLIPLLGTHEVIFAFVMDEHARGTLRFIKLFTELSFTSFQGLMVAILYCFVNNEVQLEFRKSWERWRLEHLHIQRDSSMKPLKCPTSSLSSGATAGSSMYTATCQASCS
GLP-1R inv ag = GLP-1 receptor (human) inverse agonism | AID 624417 | P43220 | HEK293 GLP-1R CRE-luciferase, luminescence, 24 h; GLP-1R form is constitutively active | 410,000 tested, 1.6% active | Potency, µM (titrated, usually from 38.3 µM), hits mostly inhibitors; further: nearly all actives have a fitted effect of over 55% in size
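Inverse agonists were sought by their lowering of basal cAMP reporter luciferase output in HEK293 cells stably carrying constitutively active human GLP-1R, after 24 h compound treatment.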
ClpP mod = qHTS Assay for Activators of ClpP; ATP-dependent Clp protease proteolytic subunit (Bacillus subtilis (strain 168)), P80244; purified B. subtilis ClpP, FRET peptide cleavage, 20 min; Potency, µM (series often up to 57.5 µM); 340,000 tested, 1.9% active; active means well fitted falling curve with a large enough effect; inconclusive means small, poorly fitted or top-dose-only effect; inactive means no such curve, though single readings can be large or run the other way; further: the source files actives as falling curves though it sought activators and does not explain the sign; nearly all actives have a fitted effect of over 65% in size
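FRET quenching reversal measured ClpP activation: 10 microg/mL B. subtilis ClpP at pH 8 with the FRET-FV decapeptide, read at 430 nm after 320 nm excitation. The 20-min minus 0-min signal was scaled between DMSO/no-enzyme wells and ADEP (5.8 microM final).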
HEK293 tox = cytotoxic in the GLP-1 receptor inverse agonist counter-screen; HEK293 cAMP-luciferase reporter cells, luminescence, 24 h; Potency, µM (series often up to 38.3 µM), most hits filed as inhibitors; 410,000 tested, 0.13% active;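 further: loss of luciferase light is scored as toxicity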
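A 23 nL compound transfer followed 12 hours of cell culture at 37 deg C; exposure then lasted 24 hr. Luciferase assay detection reagent was dispensed and plates read for luminescence after a 12 min room-temperature wait.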
Each line names hits and unclear results; the compound was inactive in the other large screens. Compounds with a hit are over-represented: about 3.2% of the library has one in this group of screens. Unless noted, the call rests on the fitted dose curve; in most records, active means well fitted curve in the direction sought with a large enough effect; inconclusive means small, poorly fitted or top-dose-only effect, or another doubt; inactive means no such curve, though single readings can be large; an effect the other way counts as inactive or inconclusive.

CCN(CC)CC(=O)Nc1sc(C)cc1C(=O)c1ccc(C)cc1	GLP-1R inv ag 10µM
O=c1oc2c3c4c(cc2c(C(F)(F)F)c1CCN1CCOCC1)CCCN4CCC3	none
COc1ccc2[nH]c(=O)c(CN(CCO)C(=O)NCc3ccccc3)cc2c1	ClpP mod 25.1µM
Cc1ccc2c(c1)c1c(n2CC(O)CNC(C)(C)C)CCCC1 (centres undefined)	GLP-1R inv ag 10µM, ClpP mod inconclusive
COc1cccc(-n2c(=O)c3cc(OC)c(OC)cc3n(CC(=O)Nc3cc(C)[nH]n3)c2=O)c1	ClpP mod 28.2µM
Cc1ccc2scc(N3CCCCC3)c(=O)c2c1	none (no result: GLP1R ag)
CCOC(=O)c1cc2c(=O)n3ccccc3nc2n(CC2CCCO2)c1=NC(=O)c1ccc(C)cc1 (centres undefined)	none (no result: GLP1R ag)
O=C(NNc1cc(C(F)(F)F)ccc1Cl)c1ccc(=O)[nH]c1	GLP-1R inv ag 3.5µM (no result: ClpP mod)
CCC(=O)c1ccc(OCC(=O)Nc2cccc(S(=O)(=O)N(C)c3ccccc3)c2)cc1	GLP-1R inv ag inconclusive
O=C(NC1CCCN(Cc2ccc(Cl)cc2)C1)c1ccnc(Cl)c1 (centres undefined)	GLP-1R inv ag inconclusive (no result: ClpP mod)
CC1CCN(CCCNC(=O)c2cc3c(s2)-c2ccccc2OC3)CC1	GLP-1R inv ag inconclusive
CCN1CCN(c2nc(NCCO)c3ccccc3n2)CC1	none
C/C(=N\NC(N)=S)c1ccc(Cl)s1	GLP-1R inv ag 3.2µM, HEK293 tox inconclusive
CCC(C(=O)NCCc1cc(OC)ccc1OC)n1nc(C)c2c(C)n(-c3ccccc3)nc2c1=O (centres undefined)	none (no result: GLP1R ag)
COc1ccc(C2C3=C(CC(C)(C)CC3=O)Nc3n[nH]c(C)c32)cc1 (centres undefined)	ClpP mod 35µM
Cc1nc(-c2coc3cc(OCC(=O)O)ccc3c2=O)cs1	ClpP mod 35µM
COC(=O)c1cccc(NC(=O)c2cccnc2)c1	ClpP mod 14µM
C=CCOc1c(CNc2cccc(C(=O)O)c2)cccc1OC	ClpP mod 25µM
O=C(N/N=C/c1ccc(Cl)cc1Cl)c1n[nH]c2c1CCCC2	GLP-1R inv ag inconclusive, HEK293 tox inconclusive
Cc1cccc(N2CCN(C(=O)Cn3c(-c4cccs4)cc4ccccc43)CC2)c1C	GLP-1R inv ag inconclusive, ClpP mod 16µM (no result: GLP1R ag)
Cc1cccc(N(C)S(=O)(=O)c2ccc3[nH]cc(C(=O)N4CCOCC4)c(=O)c3c2)c1	ClpP mod inconclusive
Cc1ccc(C(=O)/C=C/c2cn(CC(O)CN3CCc4ccccc43)c3ccccc23)cc1 (centres undefined)	GLP-1R inv ag inconclusive (no result: GLP1R ag)
O=C(CN1C(=O)CCc2cc(S(=O)(=O)N3CCOCC3)ccc21)Nc1cccc(C(F)(F)F)c1	none (no result: GLP1R ag)
N#Cc1nc(-c2ccccc2)oc1NCc1ccco1	none
CCc1cccc(NC(=O)C2CCCN(c3ncnc4c3nc3n4CCCCC3)C2)c1 (centres undefined)	GLP-1R inv ag 6.3µM (no result: ClpP mod)
CC1CCCN(CCCNC(=O)c2cc3c(s2)-c2ccccc2OC3)C1 (centres undefined)	GLP-1R inv ag 8.9µM (no result: ClpP mod)
COc1ccc(S(=O)(=O)c2ccc(OC)c(OC)c2)cc1OC	ClpP mod 31.6µM
O=C(Nc1ccc(F)cc1F)N1CCN(c2ccc(Cl)c(Cl)c2)CC1	GLP-1R inv ag 11µM (no result: GLP1R ag)
COC(=O)c1c(NC(=O)c2nc(SC)ncc2Cl)sc2c1CCCC2	none (no result: GLP1R ag)
CC1CCCCC1NC(=S)Nc1ccc(Cl)cc1Cl (centres undefined)	GLP-1R inv ag 11µM, HEK293 tox inconclusive (no result: ClpP mod)
CCN1c2ccccc2-c2nc(SCC(=O)Nc3ccc(C)c(Cl)c3)ncc2S1(=O)=O	GLP-1R inv ag inconclusive, ClpP mod inconclusive (no result: GLP1R ag)
CCC(C)NC(=O)CCCCCn1c(=O)[nH]c2cc(OC)c(OC)cc2c1=O (centres undefined)	ClpP mod 28.2µM
Cc1ccc(-c2nc3cccnc3o2)cc1NC(=O)COc1ccc(C(C)(C)C)cc1	GLP-1R inv ag inconclusive, ClpP mod 28µM, HEK293 tox inconclusive
COc1ccc(CCNc2nc(SCc3ccc(F)cc3)nc3ccccc23)cc1OC	none (no result: GLP1R ag)
O=C(Cc1ccccc1)Nc1c(C(=O)N2CCN(c3ccc(F)cc3)CC2)oc2ccccc12	GLP-1R inv ag inconclusive
Nc1c(S(=O)(=O)c2cccc(Cl)c2)c2nc3ccccc3nc2n1CCN1CCOCC1	GLP1R ag inconclusive, GLP-1R inv ag inconclusive, ClpP mod 31.6µM
